# This is a sample that favours compounds with a hit; in the whole collection about 7.9% have one here.
# MCF10A rereplic: A quantitative high throughput screen for small molecules that induce DNA re-replication in MCF 10a normal breast cells. MCF 10A DNA re-replication, Hoechst nuclear intensity, 48 h. Potency, µM (titrated, usually from 46.1 µM), without a hit: at the highest dose activity, positive = re-replication, most hits filed as activators. hit rate 2.9% among 350,000. AID 624296, 2012; note: % of control where 0% means no effect; nearly all actives have a fitted effect of over 50% in size
# HT1080-NT tox: qHTS for induction of synthetic lethality in tumor cells producing 2HG: qHTS for the HT-1080-NT fibrosarcoma cell line. HT-1080-NT fibrosarcoma viability, CellTiter-Glo ATP luminescence, 48 h. Potency, µM (series often up to 46.1 µM), inactives show at the highest dose activity, negative = less viability, actives largely listed as cytotoxic. hit rate 1.6% among 360,000. AID 686970, 2013;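 note: NT is the 2HG producing partner of a matched IDH1 knockdown line; 0% = DMSO-treated cells and -100% = media-only wells without cells; nearly all actives have a fitted effect of over 55% in size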
#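 Read-out is CellTiter-Glo luminescence after 10 minutes at room temperature, following 48 hours' compound treatment of HT-1080-NT cells (750 cells/well, RPMI, 5% FBS, 37 degrees C).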
# KB-V1 MDR tox: qHTS assay for MDR1-selective chemotherapeutics: Primary screen using the drug-selected MDR subline cells KB-V1; KB-V1 MDR cells viability, CellTiter-Glo, 72 h; Potency, µM (highest dose often 46.1 µM), most hits filed as cytotoxic; hit rate 3.4% among 400,000; AID 1347076, 2019; note: % is set by controls: 0 for no effect and ±100 for the full control effect; nearly all actives have a fitted effect of over 60% in size
#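 Cytotoxicity toward P-gp-expressing KB-V1 cells was determined as loss of CellTiter-Glo luminescence after 72 h at 37 degrees C. Compounds were tested in quantitative HTS format across a concentration range, with curves fitted to normalized data.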
# SW480 rereplic: A quantitative high throughput screen for small molecules that induce DNA re-replication in SW480 colon adenocarcinoma cells; SW480 DNA re-replication, Hoechst DNA content imaging, 48 h; Potency, µM (top dose mostly 46.1 µM), for the others: at the highest dose re-replication activation, usual class: activators; hit rate 1.8% among 340,000; AID 624297, 2012; note: % of control where 0% means no effect; nearly all actives have a fitted effect of over 55% in size
#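 Quantitative HTS format with DMSO vehicle controls; 48 hr drug incubation at 37 C, then 40 min Hoechst staining and scanning imager measurement at 405 nm excitation.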
# HT1080 IDH1KD tx: qHTS for induction of synthetic lethality in tumor cells producing 2HG: qHTS for the HT-1080-IDH1KD cell line; hit rate 2% among 360,000; Potency, µM (series often up to 46.1 µM), for the others: at the highest dose activity, negative = toxicity, hits mostly cytotoxic; AID 686971, 2013; HT-1080 IDH1 knockdown viability, ATP luminescence, 48 h;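 note: 0% = DMSO wells and -100% = cell-free medium wells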
#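 % activity derives from luminescence (CellTiter-Glo), normalised to DMSO and no-cell wells. HT-1080-IDH1KD cells, 750/well, had 48 h compound exposure at 37 °C.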
# KB-3-1 tox: qHTS assay for MDR1-selective chemotherapeutics: Primary screen using the parental adenocarcinoma cell KB-3-1 | KB-3-1 viability, CellTiter-Glo ATP luminescence, 72 h | Potency, µM (top dose mostly 46.1 µM), most hits filed as cytotoxic | hit rate 1.4% among 400,000; note: % is set by controls: 0 for no effect and ±100 for the full control effect; nearly all actives have a fitted effect of over 60% in size
#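 Cytotoxicity in the drug-sensitive parental line KB-3-1 was scored as loss of CellTiter-Glo luminescence following 72 h incubation with compound. Values come from curve fitting of normalized concentration-response data.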
# The depositor's hits bear a star; i = inactive; u = inconclusive; x = not tested or not shown; ! = not confirmed by another sample. Calls come from the whole dose curve; as a rule, active = well fitted curve in the direction sought with a large enough effect; inconclusive = small, poorly fitted or top-dose-only effect, or another doubt; inactive = no such curve, though single readings can be large; an effect the other way counts as inactive or inconclusive. Potency is the fitted concentration of half-maximal effect.
SMILES,MCF10A rereplic,HT1080-NT tox,KB-V1 MDR tox,SW480 rereplic,HT1080 IDH1KD tx,KB-3-1 tox
COc1ccccc1C1CC(=O)Nc2cc(C)c(C)cc21 (configuration not stated),15.4%,u,9.2µM*,20.6µM*,6.51µM*,16.4µM*
OCCCNC(=S)Nc1ccc(Oc2ccccc2)cc1,5.2%,-5.9%,i,-0.1%,-7.2%,i
CC1=CC(=C(C#N)c2nc3ccccc3s2)C=C(C)N1CC1CCCO1 (configuration not stated),13µM*,-2.3%,i,23.1µM*,-3.4%,i
CC(=O)Nc1cc([N+](=O)[O-])cc(NC(C)=O)c1NC(C)=O,x,x,i,x,x,i
COc1ccc(C)cc1NC(=O)CCN1CCN(c2ccccc2)CC1,6.0%,10.8%,i,-5.4%,1.9%,i
Cc1ccc(NC(=O)c2ccc(NC(=O)c3ccccc3)cc2)cc1C,24.1%,u,18.4µM*,u,u,23.1µM*
COc1ccc(-c2cc(-c3ccccc3O)[nH]n2)cc1,u,u,i,-0.3%,u,i
Cc1ccc(C)c(Cn2c(C(C)NC(=O)c3ccc(F)cc3)nc3ccccc32)c1 (configuration not stated),x,x,i,x,x,i
Cc1ccc(/C=N/NC(=O)c2c(C)nc3ccc(Br)cn23)cc1,u,1.3µM*,1.3µM*,1.46µM*,0.581µM*,1.46µM*
CCOC(=O)c1ccc(Nc2nc(-c3cccnc3)nc3ccccc23)cc1,18.4µM*,14.6µM*,i,u,u,i
O=c1[nH]c(=O)n([C@H]2C[C@H](O)[C@@H](CO)O2)cc1C(F)(F)F,8.7%,u,i,u,2.06µM*,i
Cc1cccc2cc(CN(Cc3nnnn3C3CCCCC3)C3CCCC3)c3nnnn3c12,17.0%,15.9%,20.6µM*,-0.2%,9.0%,u
O=C(O)c1ccc(N=Nc2c(O)ccc3ncccc23)cc1,2.9%,u,u,14.6µM*,23.1µM*,u
O=C(Nc1ccc(Cl)c(Cl)c1)Nc1ccccc1O,7.3%,4.0%,u,-4.0%,3.8%,i
CC(=O)CC(=O)Nc1ccc2ccccc2c1,-2.1%,6.0%,i,-16.3%,2.5%,i
Cc1oc2cc(Br)c(O)c(Br)c2c1-c1ccccc1,u,-17.9%,i,-5.4%,u,u
Cc1ccc(-n2ncc3c(=O)n(CC(=O)NCc4ccco4)cnc32)cc1C,u,u,u,u,u,23.1µM*
CC(C)C[C@H]1CN(CCCC[C@@H]2CNC(=O)C(=O)N2CCc2ccccc2)C(=O)C(=O)N1CCc1ccccc1,x,12.9%,i,x,9.6%,i
CCCCCCCCCS(=O)(=O)Nc1cc(C)ccn1,u,-7.5%,i,-2.5%,-9.6%,i
N/C(=N/OC(=O)c1ccccc1Cl)c1ncc([N+](=O)[O-])s1,u,29.1µM*,u,u,18.4µM*,23.1µM*
COc1ccc2c(c1)c(C)cc[n+]2Cc1ccccc1,0.0%,14.6µM*,i,-11.6%,23.1µM*,8.2µM*
O=C(Nc1ccc(F)cc1)Nc1ccc(N2CCCC2)c(S(=O)(=O)Nc2ccccc2Cl)c1,12.8%,u,u,u,23.1µM*,20.6µM*
Cc1ccc(C)c(C(=O)NC(C)CCc2ccccc2)c1 (configuration not stated),2.5%,5.1%,i,11.3%,-0.3%,i
N#CC12C(=O)NC(=O)C1(C#N)C21CCCC1 (configuration not stated),3.5%,11.0%,i,-6.1%,26.7%,i
CCSc1ccccc1C(=O)Nc1cccc(OC)c1,-0.4%,25.1%,18.4µM*,0.9%,9.7%,i
SMILES,MCF10A rereplic,HT1080-NT tox,KB-V1 MDR tox,SW480 rereplic,HT1080 IDH1KD tx,KB-3-1 tox
COc1ccc(Cl)cc1S(=O)(=O)N1CCC(C(=O)NCCC2=CCCCC2)CC1,1.3%,1.9%,x,-7.8%,-10.5%,x
CCc1cc(=O)oc2cc(OCC(=O)NCc3ccccn3)ccc12,u,2.5%,i,11.6µM*,1.3%,i
COC(=O)c1ccc(-c2nc3ccc(C)cc3o2)cc1,u,-9.5%,u,7.31µM*,u,u
CCOC(=O)c1c(NC(=O)COc2cccc(C(F)(F)F)c2)sc2c1CCCCC2,x,x,i,x,x,u
O=c1c2cc(N3CCOCC3)ccc2[nH]c(=S)n1Cc1ccccn1,u,3.9%,i,-2.4%,4.7%,i
CCOC(=O)c1c(N/N=C/c2cccnc2)n[nH]c1C,u,u,5.8µM*,u,u,9.2µM*
CCOC(=O)c1c(NC(=O)CCS(=O)(=O)c2ccccc2)sc2c1CCN(C(C)C)C2,u,9.8%,x,u,11.0%,x
COc1ccc(-c2csc(N(CCc3ccc(OC)c(OC)c3)C(=O)COc3ccccc3)n2)cc1,6.1%,5.3%,3.66µM*,-8.8%,12.1%,i
CCOC(=O)N/N=C/c1c(C)c(C(=O)c2ccc(F)cc2)n2ccccc12,-2.1%,17.6%,i,-3.8%,17.3%,i
CCOC(=O)c1c(C)nc(C)c(C(=O)OCC)c1-c1ccc(OC)cc1,-14.3%,15.3%,i,-1.4%,3.2%,i
COc1ccc(CC(=O)Nc2c3c(nn2-c2cccc(Cl)c2)CS(=O)(=O)C3)cc1,23.2%,-0.9%,16.4µM*,-4.1%,u,i
CCCN1CCN(CCCNC(=O)c2ccc3c(Cl)c4c(nc3c2)CCCC4)CC1,13.4%,u,i,-23.3%,u,i
O=C(C=Cc1cccc(Cl)c1)c1ccccc1,18.4µM*,u,u,14.6µM*,u,u
COc1ccccc1/C=C(\C#N)c1nc(-c2cc3ccccc3oc2=O)cs1,x,x,i,x,x,i
CCN(CC)CCCN1C(=O)C(O)=C(C(=O)c2cc3cccc(OC)c3o2)C1c1ccncc1 (configuration not stated),u,-3.5%,i,-2.0%,-1.0%,i
CC(C)CCNC(=O)CN(C(=O)CCC(=O)Nc1nccs1)c1ccc2c(c1)OCCO2,7.6%,21.6%,i,-1.9%,5.5%,i
CNC(=S)N1N=C(c2ccc(C)cc2)CC1c1cc(OC)ccc1OC (configuration not stated),u,u,u,u,20.6µM*,11.6µM*
CC(C)(C)c1csc(NNC(=O)c2ccc(Br)cc2)n1,u,u,u,-0.4%,9.2µM*,u
Cc1nc2c(c(=O)n1CCC1=CCCCC1)c1nc3ccccc3nc1n2/N=C/c1ccccc1,23.1µM*,1.8%,9.2µM*,0.3%,11.9%,i

# Bioassay records: PubChem BioAssay, National Center for Advancing Translational Sciences (NCATS)
